Sampled rows, rich in hits. Any-hit rate of the full collection: about 11%.
HEK cytotox – cytotoxic compounds in HEK 293 cells; HEK 293 viability, ATP luminescence (CellTiter-Glo), 48-72 h; Potency, µM (highest dose often 115 µM), without a hit: at the top dose activity change, negative = cytotoxicity, hits mostly inhibitors; 6.6% of 94,000 active; AID 1345083; note: nearly all actives have a fitted effect of over 60% in size
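Read-out: CellTiter-Glo ATP luminescence. Cells: HEK 293, 250 cells/well. Exposure: 48 or 72 hr, 37 degree Celsius.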
NPR1 antag – human Npr1 receptor antagonism; P16066; HEK293 hNpr1 GloSensor cGMP, ANP-stimulated luminescence; Potency, µM (series often up to 46.3 µM), inactives show at the top dose activity change, negative = inhibition, most hits filed as inhibitors; 1.6% of 76,000 active; AID 1347048; calls by dose curve; note: nearly all actives have a fitted effect of over 60% in size
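Compound pre-incubated 30 min at room temperature on GloSensor-loaded HEK293 cells stably carrying hNpr1 and the pGS-40F cGMP biosensor. Stimulation uses hNppA at 0.1 nM final; luminescence is taken at baseline and 20 min post-agonist.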
Luciferase inh – Photinus pyralis luciferase inhibition; P08659; purified P. pyralis luciferase, luminescence, biochemical; Potency, µM (top dose mostly 115 µM), actives largely listed as inhibitors; 2.5% of 76,000 active; note: nearly all actives have a fitted effect of over 65% in size
Target sequence (P08659 whole entry, looked up): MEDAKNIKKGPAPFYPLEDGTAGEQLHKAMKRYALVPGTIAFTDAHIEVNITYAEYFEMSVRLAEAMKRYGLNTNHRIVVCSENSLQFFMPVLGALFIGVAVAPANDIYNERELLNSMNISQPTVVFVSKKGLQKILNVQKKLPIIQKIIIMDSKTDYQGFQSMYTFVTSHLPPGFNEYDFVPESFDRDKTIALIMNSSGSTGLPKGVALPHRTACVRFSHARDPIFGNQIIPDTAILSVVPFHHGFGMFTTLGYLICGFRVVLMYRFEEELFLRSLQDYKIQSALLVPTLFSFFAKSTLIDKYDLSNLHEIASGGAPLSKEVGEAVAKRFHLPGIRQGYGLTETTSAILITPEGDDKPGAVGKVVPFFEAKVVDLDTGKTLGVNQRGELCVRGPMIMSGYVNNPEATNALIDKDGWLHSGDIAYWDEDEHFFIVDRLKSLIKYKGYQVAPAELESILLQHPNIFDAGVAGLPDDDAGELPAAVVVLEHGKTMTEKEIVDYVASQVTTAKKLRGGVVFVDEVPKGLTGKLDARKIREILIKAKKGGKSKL
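Biochemical qHTS: compound (6-point titration) added to 10uM D-luciferin plus 10uM ATP in Tris acetate pH 7.5 buffer with Mg, Tween-20 and BSA, then purified enzyme at 10nM; light output imaged.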
3T3 cytotox – kills NIH 3T3 cells; NIH 3T3 viability, CellTiter-Glo ATP luminescence, 48-72 h; Potency, µM (series often up to 96.7 µM), for inactives: at the top dose activity change, negative = cytotoxicity, most hits filed as inhibitors; 4.3% of 94,000 active; AID 1345082; note: nearly all actives have a fitted effect of over 55% in size
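Mouse fibroblast NIH 3T3 cells, 400 per well, received compound via pintool and were incubated for 48 or 72 hr prior to CellTiter-Glo ATP luminescence measurement.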
* hit, by the source's call; i = inactive; ? = inconclusive; · = not tested or not shown; [ ] = another dose, or the depositor's remark. Unless noted, calls come from the whole dose curve; as a rule, active = well fitted curve in the direction sought with a large enough effect; inconclusive = small, poorly fitted or top-dose-only effect, or another doubt; inactive = no such curve, though single readings can be large; an effect the other way counts as inactive or inconclusive. % is set by controls: 0 for no effect and ±100 for the full control effect; potency is the fitted concentration of half-maximal effect.

SMILES | HEK cytotox | NPR1 antag | Luciferase inh | 3T3 cytotox
CC(=O)c1cccc(NC(=O)O[C@@H]2CO[C@H]3[C@@H]2OC[C@@H]3NC(=O)Nc2ccccc2)c1 | ? | -15.5%[70.6 µM] | i | -3.8%[174 µM]
CC(C)(C)C(=O)N1CCCN(c2ccnc3ccnn23)CC1 | ? | · | · | -27.6%[138 µM]
COCCNC(=O)c1coc(COc2ccc3c(c2)C(c2ccc(F)cc2)N(C(=O)C(C)C)CC3)n1 (stereo not drawn) | 8.91µM* | -1.2% | i | -28.4%
COc1ccc(-c2cc(N3CCC(NC(=O)c4ccc5nc[nH]c5c4)CC3)n[nH]2)cc1 | ? | -1.7% | i | -15.4%
COc1cccc(-c2nc(-c3c(C)noc3C)cc3c2cc(C)n3C)c1OC | ? | 2.5%[70.6 µM] | i | 25.1µM*
Cc1noc(C)c1[S+](=O)([O-])N1CCCC2(CC(c3cccc(C(F)(F)F)c3)=NO2)C1 (stereo not drawn) | 35.5µM* | -15.1% | i | -13.3%
COc1ccc(F)cc1-c1ccc(CN2CCC(N[S+](=O)([O-])c3ccc(NC(C)=O)cc3)C2)cc1 (stereo not drawn) | 14.1µM* | · | · | ?
Clc1ccccc1Nc1cnc2ccc(N3CCOCC3)nn12 | ? | ? | i | ?
CC1=C[C@@H](CO)[C@H](C(C)C)C[C@H]1Cc1nnc(-c2ccc(N(C)C)cc2)o1 | ? | -27.8%[70.6 µM] | ? | 89.1µM*
COc1ccc(F)cc1-c1ccc(CN2CCC(NC(=O)Nc3ccc(Cl)cc3)C2)cc1 (stereo not drawn) | 12.6µM* | · | · | 11.2µM*
CN(C)Cc1cn([C@H]2CO[C@H]3[C@@H]2OC[C@H]3OC(=O)Nc2ccc(C(C)(C)C)cc2)nn1 | ? | -1.8%[70.6 µM] | 70.8µM* | ?
Cn1ncc2c(C(=O)NCc3cccs3)cc(-c3ccccc3F)nc21 | ? | · | · | -22.6%
Cc1cc(-c2nccc3c(=O)cc(N(C)c4ccccc4)oc23)ccn1 | ? | -1.4%[70.6 µM] | i | 10µM*
COc1ccc(-c2c(C(=O)NC(C)C)nc3sccn23)cc1 | -3.7% | · | · | -15.2%
N#Cc1cccc(CN2CCOC[C@H]2c2ncc(-c3ccc(Cl)cc3)[nH]2)c1 | ? | ? | i | 100µM*
O=C(Nc1cccc(C(F)(F)F)c1)N[C@H]1CO[C@H]2[C@@H]1OC[C@@H]2n1nnnc1Oc1ccccc1 | i | -0.2% | i | -1.4%
Cc1ccc(C(=O)N2CCC(n3cc(-c4nc(-c5ccccc5)no4)nn3)CC2)s1 | 44.7µM* | ? | i | ?
COc1cccc(-c2cc3c(=O)n(CCNC(=O)C4CCCCC4)ccn3n2)c1 | ? | ? | ? | -24.2%
COc1ccc(CN2CC3(COCC2=O)CN(c2ccccc2)C3)cc1F | ? | -18.2%[70.6 µM] | i | ?
Cc1ccc(CN2CCCn3nc(C)c(-c4ccccc4-c4ccccc4)c32)o1 | ? | ? | i | 44.7µM*
O=C(O)C[C@@H]1CCN(C(=O)COc2ccccc2)C[C@@H]1CCN1CCN(c2ccccn2)CC1 | 2.0% | 9.8% | i | -0.5%
O=C(c1ccc(Cl)cc1)N1CCOCC2(CN(Cc3ccccc3)C2)C1 | -68.6%[172 µM] | 3.1%[70.6 µM] | i | 3.16µM*
COc1ccccc1N1CCN(C(=O)C[C@@H]2CCNC[C@@H]2Cc2cc(-c3ccc(C(C)(C)C)cc3)on2)CC1 | ? | -1.3% | i | ?
O=C(c1ccc(-c2ccc(N3CCSCC3)nc2)cc1)N1CCCCC1 | ? | 10µM* | ? | 35.5µM*
CC1=C[C@@H](CNC(=O)CCC(=O)O)[C@H](C(C)C)C[C@H]1Cc1nc2ccc(C)cc2[nH]1 | 0.2%[172 µM] | 7.4%[70.6 µM] | i | -2.2%[174 µM]
SMILES | HEK cytotox | NPR1 antag | Luciferase inh | 3T3 cytotox
Cc1cc2c(-c3cccc(O)c3)nc(-c3c(C)noc3C)cc2[nH]1 | 44.7µM* | -22.4%[70.6 µM] | i | 35.5µM*
CC(C)NC(=O)c1ccccc1OCC1CCCN(CC2=Cc3ccccc3OC2)C1 (stereo not drawn) | 35.5µM* | -19.5% | i | ?
Cc1cc(=O)n(CC(=O)Nc2ccc(Br)cc2)c(N(C)Cc2ccccc2)n1 | ? | ? | i | ?
COc1ncc(CN2CCC3(CC2)OC(=O)N(Cc2ccccc2)C3(C)c2ccccc2)cn1 (stereo not drawn) | ? | -1.9% | i | -14.6%
O=C(c1cc(CN2CCOCC2)on1)N1CCC2(CC1)NCCc1c2[nH]c2ccccc12 | 31.6µM* | 7.8% | i | -25.2%
CC(C)C[C@@H]1N[C@H](C(=O)NCCN2CCOCC2)Cc2cn(Cc3ccccn3)c3cccc1c23 | ? | -7.5% | i | ?
O=C(c1cccs1)N1Cc2[nH]cnc2C[C@H]1c1nc(-c2ccc3ccccc3c2)no1 | -22.8%[172 µM] | -1.4%[70.6 µM] | 28.2µM* | ?
O=c1n(-c2ccncc2)nc2n1CCN(Cc1ccccc1)C2 | 79.4µM* | -26.8%[70.6 µM] | ? | ?
COc1cccc(-c2cc3c(=O)n(CCNC(=O)c4cc(F)cc(F)c4)ccn3n2)c1 | ? | -25.2% | i | ?
COc1ccc(-c2cc(-c3ccc(F)cc3OC)cn3cncc23)cc1 | ? | -4.7%[70.6 µM] | i | ?
OCC1CN(Cc2ccccc2)CC12CCN(Cc1ccncc1)CC2 (stereo not drawn) | ? | -6.2% | i | ?
CCOC(=O)C1=C(C)N(Cc2ccc(C(=O)N3CCCCC3)cc2)C(=O)CC1c1cccc(C)c1 (stereo not drawn) | 39.8µM* | ? | i | ?
COc1cccc(NC(=O)CCC2CCN(S(=O)(=O)c3ccccc3)CC2)c1 | ? | -13.1% | i | ?
O=C(c1ccn[nH]1)N1CCCCC1c1nc(CCOCC2CCCC2)no1 (stereo not drawn) | ? | 35.5µM* | i | ?
Cc1ccccc1CN1CCc2c(n(Cc3ccccc3)n(-c3ccccc3)c2=O)C1 | 89.1µM* | -21.4%[70.6 µM] | i | 89.1µM*
C[S+](=O)([O-])c1ccc(-c2cc3c(cn2)CN(CCc2ccccc2)CCN3)cc1 | ? | -10.0%[70.6 µM] | ? | ?
O=C(Nc1ccccc1)N1CCN(C(=O)c2nc3cccnc3n(C3CC3)c2=O)CC1 | i | · | · | -15.9%
O=C(O)CCC(=O)N1Cc2[nH]cnc2C[C@H]1c1nc(-c2ccc(Cl)cc2)no1 | 4.3%[172 µM] | 4.7%[70.6 µM] | 70.8µM* | i
Cc1ccc(-c2cc(C(=O)NCc3cccc(Cl)c3)c3cnn(C)c3n2)c(C)c1 | 31.6µM* | · | · | ?
COc1cccc(-c2cc(C3CCN(C(=O)Nc4ccc(F)cc4F)CC3)[nH]n2)c1 | ? | -14.6% | i | ?
CCN1CCN(C(=O)c2cc(-c3cccc(C(F)(F)F)c3)nc3c2cnn3C)CC1 | ? | · | · | 31.6µM*
CN(C(=O)Nc1ccccc1)C1CCc2nn(CC3CC3)c(=O)n2CC1 (stereo not drawn) | 4.1% | · | · | -5.7%
NCc1ccccc1-c1cnc2ccccc2c1 | ? | · | · | 100µM*
Cc1nn(-c2ccccc2)c2c1C(C1CC1)N(CC1CN(C(=O)N(C)C)C1)C2=O (stereo not drawn) | 44.7µM* | · | · | ?
